Source: PubChem (several laboratories)
BJeLR lethal = BJeLR cell viability loss | BJeLR (HRASV12) viability, CellTiter-Glo ATP luminescence, 48 h | inhibition, % (test concentration not listed) | 300,000 compounds, 0.17% hits; in the data active = inhibition above about 50%
Y pestis TopoI = blocks Yersinia pestis topoisomerase I activity; activity, % at 10 µM; 360,000 compounds, 0.064% hits; Y. pestis Topo-I cleavage product accumulation, plate reader; in the data active = activity above about 50%, passing the limit was not always enough
PfHsp40 rescue = restores yeast growth despite PfHsp40 toxicity; S. cerevisiae expressing PfHsp40, growth rescue, ATP luminescence; growth rescue, % at 12.5 µM; 340,000 compounds, 0.68% hits; in the data active = growth rescue above about 28%, passing the limit was not always enough;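 also: yeast W303a lacking pdr1 and pdr3 grown in galactose medium; growth measured after three days at 30 °C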
PrPC TRFRET = inhibitors of human cell surface prion protein PrPC | P04156 | TR-FRET read-out | inhibition, % at 13.8 µM | 370,000 compounds, 0.43% hits | AID 720596; in the data active = inhibition above about 24%
CCHF vOTU inh = CCHFV vOTU protease inhibition. Pep-AMC fluorescence. inhibition, % at 11.5 µM. 370,000 compounds, 0.55% hits; in the data active = inhibition above about 30%
PrP UTR inh = inhibition of PrP 5' UTR reporter expression. cell-based PrP 5' UTR mRNA reporter, plate reader. inhibition, % (no concentration beside the values). 340,000 compounds, 0.35% hits; in the data active = inhibition above about 52%
PrP 5UTR single = prion 5' UTR mRNA inhibition, cherry-pick retest; cell-based prion protein 5' UTR reporter, plate reader; inhibition, % at 2.5 µM; shares compounds with PrP UTR inh; 1,100 compounds, 48% hits; in the data active = inhibition above about 54%
Hits are given with their value; – = inactive; ? = inconclusive; · = no result given. Hits are enriched below; roughly 2% of the tested compounds scored in any of these assays.

SMILES | BJeLR lethal | Y pestis TopoI | PfHsp40 rescue | PrPC TRFRET | CCHF vOTU inh | PrP UTR inh | PrP 5UTR single
N#Cc1cc(Cl)c(N2CCOCC2)cc1C#N | – | – | – | – | – | – | ·
Cc1cc(O)cc(=O)n1-c1ccc(Cl)c(C(F)(F)F)c1 | · | · | · | – | – | · | ·
COc1cc(NC(=O)C2CCCN(S(=O)(=O)c3ccc(C)c(C)c3)C2)cc(OC)c1 (stereo not given) | · | · | · | – | – | · | ·
COc1ccc(CNS(=O)(=O)CC2NCc3ccc(C)cc32)cc1 (stereo not given) | · | · | · | – | – | · | ·
Cc1cccc(NC(=O)c2nc[nH]c2C(=O)N(C)CCO)c1 | · | · | · | – | – | · | ·
Cc1cc(/C=N/Nc2ncnc(N)c2[N+](=O)[O-])c(C)n1-c1ccccc1 | – | – | – | – | – | 77.4 | 78.2
Cc1cccc(C(=O)NCN2CCN(c3ccccc3C#N)CC2)c1 | · | – | – | – | – | 81.6 | –
COC(=O)C1=C(C)N(C)C(=NCc2ccc(OC)cc2)NC1c1cccc(Cl)c1 (stereo not given) | · | · | · | – | – | · | ·
Cc1cc([N+](=O)[O-])c2ccccc2[n+]1[O-] | – | – | 127 | · | · | 87 | 98
COc1ccc(C2NC3=C(CCC3)C3(C#N)C(OC)(OC)N=C(N)C23C#N)cc1 (stereo not given) | – | – | – | · | · | 52.7 | ?
O=S1(=O)c2c(cccc2N2CCC[C@H]2CO)OCCCN1C1CC1 | · | · | · | – | – | · | ·
Cc1ccc(C)c(C(O)c2ncc(-c3ccc(F)cc3)[nH]2)c1 (stereo not given) | · | – | · | – | – | · | ·
CC(C)C[C@H]1COc2cccc(NCCO)c2S(=O)(=O)N1 | · | · | · | – | – | · | ·
N=c1c2c(n(Cc3ccc([N+](=O)[O-])cc3)c3c1CCC3)CCCC2 | – | – | – | – | – | 80.0 | –
CCSc1nc(-c2ccccc2)nc(C(Cl)Cl)n1 | – | – | – | – | – | 63.2 | 79.1
CC(=O)C1=C(C)N(Cc2ccc(Br)cc2)C(=S)NC1c1cccc(F)c1 (stereo not given) | · | · | · | – | – | · | ·
OCC1=C[C@@H](O)C2C=CO[C@@H](O[C@@H]3O[C@H](CO)[C@@H](O)[C@H](O)[C@H]3O)C12 (stereo not given in full) | · | – | – | – | – | – | ·
COC(=O)[C@]12C[C@H](CC(=O)NCC3CCCCC3)C(=O)N(Cc3ccco3)C1=C[C@H](C(C)C)O[C@@H]2C1CC1 | · | · | · | – | – | · | ·
O=C1OCCN1C(=O)[C@H]1[C@H](c2ccccc2)C(c2ccc(F)cc2)=NN1c1ccc(Br)cc1 | · | – | – | – | – | 67 | –
C#CCNC(=O)C[C@H]1C[C@@]2(C(=O)OC)C(=C[C@H](C(C)(C)C)O[C@@H]2C)N(Cc2ccc3c(c2)OCO3)C1=O | · | · | · | – | – | · | ·
CCN(CC)c1ccc(S(=O)(=O)N2CCOCC2)cc1NC(=O)CSc1nncs1 | – | – | – | · | · | – | ·
CC(=O)O[C@H]1C[C@@H]2OC3C=C(C)CCC3(C)[C@@]1(C)[C@@]21CO1 (stereo not given in full) | · | – | · | 88 | – | 72 | 59
CC(C)(C)n1ncc2c(=O)n(CC(=O)OCc3ccccc3)cnc21 | – | – | – | – | – | 60 | –
COc1cc(C(=O)N2CCN(c3cc(Cl)ccc3Cl)CC2)cc(OC)c1OC | – | ? | – | – | – | 56 | 88
CCN(CC)c1ccc2cc(-c3nc4ccccc4[nH]3)c(=O)oc2c1 | – | – | – | · | · | 58.1 | 65.5
SMILES | BJeLR lethal | Y pestis TopoI | PfHsp40 rescue | PrPC TRFRET | CCHF vOTU inh | PrP UTR inh | PrP 5UTR single
O=C(CSc1nnc(-c2cccc(Cl)c2)n1Cc1ccco1)c1ccc(F)cc1 | · | · | · | – | – | · | ·
COc1ccc(-c2ccc3c(n2)CCCN3S(=O)(=O)c2ccc(C#N)cc2)cc1 | · | · | · | – | – | · | ·
Cc1nn(-c2ccccc2)c2sc(C(=O)N3CCN(C(c4ccccc4)c4ccc(Cl)cc4)CC3)cc12 (stereo not given) | · | · | · | – | – | · | ·
COc1ccc(Cc2cnc(N)s2)cc1 | – | – | – | – | – | 76.9 | –
CCc1ccc(NC(=O)c2cnn3ccccc23)cc1 | – | – | – | – | – | 51.3 | ?
COc1ccccc1-[n+]1c(C)cc(/C=C2\Sc3ccccc3N2C)cc1C | 73.4 | – | – | – | – | 70.4 | –
Cn1c(=N)n(CC(=O)c2ccc(Cl)c(Cl)c2)c2ccccc21 | – | – | – | – | – | 61 | –
C[C@H]1[C@@H](NC(=O)C#Cc2ccccc2)CC[C@@]23CCCN2C(=O)CCC[C@@H]13 | · | · | · | – | · | · | ·
O=C(N/N=C/c1ccncc1)c1cccc(N/N=C/c2ccncc2)c1 | – | – | – | – | – | 71.6 | –
CCOc1ccc(Cn2cc(F)c(=O)[nH]c2=O)cc1 | – | – | – | – | – | – | ·
Cc1cccc(CSC(=N)N)c1 | – | – | – | – | – | 52.5 | –
COc1ccc(C(=O)N2CCN(c3ncnc4c(-c5ccccc5)nsc34)CC2)cc1 | – | – | – | – | – | – | ·
CCOC(=O)N1CCN(C(=O)C(CC)n2nc(C)c3sc4ccccc4c3c2=O)CC1 (stereo not given) | – | – | – | – | – | 81.3 | –
Cc1nn(-c2ccccc2Cl)c(Cl)c1/C=N/Nc1cccc(C(=O)O)c1 | – | – | – | – | – | 77.3 | 63.8
O=C(Nc1ccc(-c2nc3cccnc3s2)cc1)C1CCCO1 (stereo not given) | – | – | – | – | – | 62 | 65
O=C(CCn1cnc2ccccc2c1=O)Nc1cccc(Cl)c1 | – | – | – | – | – | – | ·
CC[C@@]1(C(=O)OC)N[C@H](CN(C)C(=O)Nc2ccc(F)cc2)[C@@H]2C(=O)N(Cc3ccccc3)C(=O)[C@@H]21 | · | – | – | – | – | 70 | –
CCC(=O)Nc1cc2nn(-c3ccc(C)cc3)nc2cc1C | – | – | – | – | – | 67.6 | 62.4
CN1CCC(N(C)c2ncnc3ccc(Br)cc23)CC1 | · | – | – | – | – | – | ·
COC(=O)[C@]12C[C@H](CC(=O)NCC3CCCCC3)C(=O)N(CCc3ccc(OC)c(OC)c3)C1=C[C@H](C(C)C)O[C@@H]2C1CC1 | · | · | · | – | – | · | ·
CC(C)(C)C(=O)Nc1ccc(NC(=O)c2ccco2)nc1 | – | – | – | – | – | 88 | 94
CCOc1ccccc1N(CC(=O)Nc1cccnc1)S(=O)(=O)c1ccc(C)cc1 | – | – | – | – | – | 54.5 | –
CCC(C(=O)O)n1cnc2scc(-c3ccc(C)c(C)c3)c2c1=O (stereo not given) | – | – | – | – | – | – | ·
O=C(NCc1ccccc1Cl)c1ccc[nH]1 | – | – | – | – | – | 76.6 | –
OCC1=C[C@@H](O)[C@@H]2C=CO[C@@H](O[C@@H]3O[C@H](CO)[C@@H](O)[C@H](O)[C@H]3O)[C@H]12 | · | – | – | – | – | 65.4 | –
COc1cc(C(=O)N2CCN(c3cccc(C)c3C)CC2)cc(OC)c1OC | – | – | – | – | – | 60 | 74
C=CC(=O)NC1CCCCN(C(C)C)C1=O (stereo not given) | · | · | · | – | – | · | ·
